Sampled rows, rich in hits. Any-hit rate of the full collection: about 9.4%.
ELG1 genotoxic – induces genotoxicity in HEK293T cells with luciferase-tagged ELG1 | AID 504466 | HEK293T ELG1-luciferase reporter, luminescence, 16 h | 330,000 tested, 1.3% active | Potency, µM (doses to about 46 µM), hits mostly activators; further: nearly all actives have a fitted effect of over 60% in size
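Screening used a luciferase reporter fused to human ELG1 in HEK293T cells. Luminescence was read on a CCD plate imager after 16 hr exposure and 30 min ONE-Glo incubation.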
NPC1 prom act – activators of NPC1 promoter; Huh7 NPC1 promoter luciferase reporter, 24 h; Potency, µM (titrated, usually from 9.22 µM), most hits filed as activators; 320,000 tested, 2.4% active; further: nearly all actives have a fitted effect of over 60% in size
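Huh7 reporter cells (NPC1 promoter driving luciferase) are dosed with compound for 24 h at 37 °C, 5% CO2; luciferase detection reagent is then added and luminescence measured after 10 min at ambient temperature.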
Rab9 prom act – activators of Rab9 promoter; Huh7 Rab9 promoter-luciferase reporter, luminescence, 24 h; Potency, µM (titrated, usually from 9.22 µM), hits mostly activators; 320,000 tested, 2.8% active; AID 485297; further: nearly all actives have a fitted effect of over 60% in size
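Steps: seed 1500 Huh7 Rab9-luc cells per well, rest 2 h at 37 °C; add compound in DMSO; incubate 24 h; add luciferase reagent, 10 min ambient; read luminescence.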
FLuc counter – counter-screen for miR-21 project: firefly luciferase inhibitors or activators. 360,000 tested, 6.9% active. Potency, µM (titrated, usually from 57.5 µM), actives largely listed as inhibitors. purified FLuc, Km substrates, luminescence inhibition; further: nearly all actives have a fitted effect of over 55% in size
Target sequence (P08659 whole entry, looked up): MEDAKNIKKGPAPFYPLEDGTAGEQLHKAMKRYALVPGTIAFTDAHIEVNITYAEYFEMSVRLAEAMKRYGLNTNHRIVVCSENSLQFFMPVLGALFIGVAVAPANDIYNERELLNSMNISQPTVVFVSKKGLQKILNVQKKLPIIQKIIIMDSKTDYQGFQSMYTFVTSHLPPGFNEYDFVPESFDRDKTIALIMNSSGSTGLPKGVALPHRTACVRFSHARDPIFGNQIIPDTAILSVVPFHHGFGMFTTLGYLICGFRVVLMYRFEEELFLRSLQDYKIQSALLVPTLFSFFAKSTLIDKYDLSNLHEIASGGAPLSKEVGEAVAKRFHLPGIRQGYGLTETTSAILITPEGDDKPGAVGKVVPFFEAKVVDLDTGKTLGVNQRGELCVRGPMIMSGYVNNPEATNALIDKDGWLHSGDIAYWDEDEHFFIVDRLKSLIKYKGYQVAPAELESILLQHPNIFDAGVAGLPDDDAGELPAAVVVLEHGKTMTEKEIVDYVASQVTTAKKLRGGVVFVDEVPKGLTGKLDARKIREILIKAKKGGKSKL
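Biochemical qHTS of compounds, final roughly 60 µM downward over six points, against 10 nM purified firefly luciferase using Km concentrations of substrates (10 uM D-luciferin, 10 uM ATP) in Tris acetate pH 7.5 buffer; luminescence output.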
ELG1 DNA repair – blocks ELG1-dependent DNA repair in HEK293T cells; HEK293T ELG1-luciferase reporter, luminescence, 16 h; DNA damage induced by 5-fluorouridine; Potency, µM (titrated, usually from 46.1 µM), hits mostly inhibitors; 330,000 tested, 2.3% active; AID 504467; further: nearly all actives have a fitted effect of over 55% in size
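HEK293T cells expressing luciferase-tagged ELG1 (2,000/well) received 5-Fluorouridine plus compound or DMSO for 16 hr at 37 °C. Luciferase was read by ONE-Glo luminescence after 30 min at room temperature.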
SMN2 splice enh – SMN2 splice variant enhancement | HEK293 SMN2-luciferase splicing reporter, luminescence, 30-36 h | Potency, µM (highest dose often 46.1 µM), hits mostly activators | 210,000 tested, 2.8% active; further: nearly all actives have a fitted effect of over 55% in size
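qHTS luciferase splicing reporter: luminescence rises when SMN2 exon 7 is included in transfected HEK293 cells. Compound exposure lasted 30-36 h at 37C, with 4.5 mM final sodium butyrate as control, followed by a ONE-Glo read.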
Hits are given with their value; i = inactive; ? = inconclusive; nt = not tested or not shown; [ ] = remark or other dose. The call rests on the fitted dose curve; in most records, active means well fitted curve in the direction sought with a large enough effect; inconclusive means small, poorly fitted or top-dose-only effect, or another doubt; inactive means no such curve, though single readings can be large; an effect the other way counts as inactive or inconclusive.

SMILES	ELG1 genotoxic	NPC1 prom act	Rab9 prom act	FLuc counter	ELG1 DNA repair	SMN2 splice enh
COc1ccccc1NC(=S)NC(=O)/C=C/c1ccco1	i	i	i	i	i	i
O=C(O)c1cccc(NC(=O)c2cccc(NC(=O)C3CCCO3)c2)c1 (configuration not stated)	i	i	i	3µM	?	i
Cc1cccn2c(=O)nc(SCC(=O)c3ccccc3)nc12	21µM	i	i	i	?	nt
CC(=O)[C@@]1(O)[C@H](C)CC2C3CC=C4CC(OP(=O)(O)O)CC[C@]4(C)C3CC[C@@]21C (some centres not stated)	i	i	i	i	i	nt
Cc1cc(N)n2ncc(-c3ccccc3)c2n1	10µM	2.8µM	1.6µM	9.5µM	?	16µM
CC(=O)Nc1sc(NC(=O)c2ccc(C)cc2)nc1-c1cccs1	i	i	i	i	i	11µM
Nc1n[nH]c(N)c1N=Nc1ccccc1F	i	i	i	?	?	nt
COc1ccc(CN(CCC(c2ccccc2)c2ccco2)C(=O)c2ccco2)cc1 (configuration not stated)	i	i	i	i	?	i
O=C(Nc1cc2ccccc2oc1=O)c1ccccc1	?	0.398µM	0.178µM	0.426µM	?	0.891µM
O=c1c2ccccc2nc(/C=C/c2ccc(O)cc2)n1CCc1ccccc1	i	i	i	i	23.1µM	i
CCOC(=O)C1=C(CSc2nc(-c3ccccc3)ccc2C#N)OC(N)=C(C#N)C1c1ccc(OC)cc1 (configuration not stated)	?	i	i	15µM	?	i
COc1ccc2nc(NC(=O)C3CCN(S(=O)(=O)c4cccs4)CC3)sc2c1	i	i	i	i	10.3µM	nt
CC(C)C[C@@H](CC(=O)N[C@@H](CCCN)CC(=O)N[C@@H]1CCNC[C@H]1C(=O)N[C@H](CC(=O)N[C@@H](CCC(=O)O)CC(=O)O)CC(C)C)NC(=O)[C@@H]1CCCC[C@H]1N	nt	nt	nt	nt	nt	i
COCCNC(=O)CCCn1c(SCC(=O)Nc2cccc(C)c2)nc2c(sc3ccccc32)c1=O	nt	nt	nt	i	nt	i
Clc1cncc(Cl)c1N/N=C/c1ccncc1	i	i	i	?	?	i
CCc1ccc(NCc2cc3cc(OC)c(OC)cc3n(CC(=O)Nc3cc(C)ccc3C)c2=O)cc1	nt	nt	nt	i	nt	nt
O=C(O)c1cccc(N2C(=O)c3ccc(Oc4ccc(Cl)cc4)cc3C2=O)c1	i	i	i	7.57µM	i	nt
COC(=O)C1=C(O)/C(=C\c2ccc(CNC(=O)C(=O)Nc3ccc(C)cc3)o2)N=C1C	i	i	i	6.7µM	i	i
COC(=O)[C@H]1C[C@@H]1[C@H](NC(C)=O)c1ccccc1	nt	nt	nt	nt	nt	i
COc1ccc(NC(=O)c2cc3c(-c4ccc(OC)c(OC)c4)nn(C)c3s2)cc1OC	i	i	i	11µM	1.6µM	i
CCn1c(SCC(=O)Nc2ccc(OC)cc2OC)nc2nc3c(cc2c1=O)COC(C)(C)C3	i	i	i	i	?	nt
O=C(CCNC(=O)c1ccccc1Cl)Nc1cccc(S(=O)(=O)N2CCCCC2)c1	i	i	i	i	?	nt
COc1ccc(N=Nc2c(N)n[nH]c2N)cc1	i	i	?	?	?	nt
COc1ccc(OC)c(NC(=O)c2csnn2)c1	nt	nt	nt	i	nt	nt
Cc1cc(C)c(NC(=O)c2c(C)oc3c2C2=NCCN2C=N3)c(C)c1	nt	nt	nt	i	nt	nt
SMILES	ELG1 genotoxic	NPC1 prom act	Rab9 prom act	FLuc counter	ELG1 DNA repair	SMN2 splice enh
O=C(NCCc1c[nH]c2ccccc12)c1ccc(Br)o1	i	nt	nt	nt	?	nt
O=C(NCCc1csc(-c2cccnc2)n1)c1ccc(Br)o1	i	i	i	i	12µM	i
Cc1c(Cl)cccc1-n1nnc(-c2nc(-c3ccc4c(c3)OCO4)no2)c1C	nt	nt	nt	3.01µM	nt	nt
O=C(CCNC(=O)c1ccccc1)Nc1ccc(Cl)c(S(=O)(=O)N2CCCCC2)c1	i	nt	nt	nt	16µM	nt
Cn1c(=O)n(-c2ccc(F)c(Cl)c2)c(=O)c2sc3ccccc3c21	nt	nt	nt	i	nt	i
Cc1cc(C(F)(F)F)c(C#N)c(SCC(=O)Nc2nc3ccccc3s2)n1	0.23µM	1.3µM	0.4µM	1.2µM	?	i
CCC(=O)N1CCc2cc(Br)cc(S(=O)(=O)N3CCCC(C(=O)Nc4cccc(Cl)c4C)C3)c21 (configuration not stated)	nt	nt	nt	i	nt	i
Cc1nnc(NC(=O)c2ccc3ccccc3c2)s1	4.6µM	1.8µM	1.4µM	11µM	?	nt
Cc1ccc(/C=C/C(=O)Nc2cc(C)on2)cc1	?	2.5µM	4µM	?	?	?
COc1cc(/C=C2/CC/C(=C/c3ccc(O)c(OC)c3)C2=O)ccc1O	i	i	i	11µM	?	nt
COc1ccc(OCc2cc(C(=O)N(C)C3CCOC3)no2)c(Cl)c1 (configuration not stated)	i	i	i	?	?	nt
NC(N)=NC(N)=Nc1ccc(S(=O)(=O)O)cc1	nt	nt	nt	nt	nt	i[9.22 µM]
Cc1cc2c(=O)[nH]c(N)nc2nc1C	nt	nt	nt	nt	nt	i[9.22 µM]
CC1=Nc2cc(C(=O)NCCc3ccc(Cl)cc3)ccc2Sc2ccc(C)cc21	nt	nt	nt	i	nt	i
N/C(=N\C(=S)Nc1ccccc1)c1ccccc1	?	0.501µM	0.708µM	10.7µM	?	nt
CCN1CCN(C(=O)c2ccc(CN(c3ccccc3)S(=O)(=O)c3ccccc3)cc2)CC1	i	i	i	i	i	nt
O=c1c(Br)c(N2CCCCC2)cnn1-c1ccccc1	?	3.5µM	2µM	15µM	?	nt
CCN(CC(=O)Nc1sc2c(c1C#N)CCC(C)C2)Cc1nc2ccccc2c(=O)[nH]1 (configuration not stated)	i	i	i	i	13µM	i
O=C(CSc1cn(CC(=O)N2CCOCC2)c2ccccc12)N1CCOCC1	i	i	i	i	i	nt
COC(=O)C1=COC(O[C@H]2OC(CO)[C@H](O)C(O)C2O)[C@H]2C1C(=O)C[C@@H]2C (some centres not stated)	nt	nt	nt	nt	nt	i
O=C(O)c1[nH]c(=O)[nH]c(=O)c1CN1CCCCC1	nt	nt	nt	nt	nt	i[9.22 µM]
Cc1ccc(C2CC(=O)N(Cc3ccc(F)cc3)c3c2c(C)nn3-c2nc(C)cc(C)n2)cc1 (configuration not stated)	nt	nt	nt	i	nt	nt
COc1ccc(C(=O)Nc2ccccn2)cc1	i	i	i	i	i	i
CC(C)c1ccc(NC(=S)N2CCN(C)CC2)cc1	?	i	i	?	?	nt
CCc1ccc(NC(=O)Cn2c(=O)n(Cc3ccccc3)c(=O)c3oc4ccccc4c32)cc1	nt	nt	nt	i	nt	nt
C(=N\Nc1ncnc2nc[nH]c12)/c1cccs1	16.4µM	?	?	13.5µM	?	35.5µM

Screening results deposited in PubChem BioAssay by National Center for Advancing Translational Sciences (NCATS).
